High-throughput results from PubChem.
This is a sample that favours compounds with a hit; in the whole collection about 3% have one here.
PPC-1+TRAIL kill = compounds killing PPC-1 cancer cells with TRAIL present (potentiator screen, no TRAIL-free arm); 0.41% of 220,000 active; AID 1443; PPC-1 cells + TRAIL, ATPLite viability luminescence; cell killing (% activity), % at 4 µM or 5 µM;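 active = cell killing above 50% in the first pass at 4 µM, then a duplicate retest at 5 µM averaging 50% or more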;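 note: plate controls were cells with TRAIL plus DMSO for no effect and medium-only wells lacking cells for full effect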
SENP8 block-1 = inhibitors of human SENP8 protease | recombinant SENP8, Nedd8 substrate fluorescence | 0.64% of 360,000 active | inhibition, % at 20 µM | Q96LD8; in the data active = inhibition mostly above about 40%, no sharp cut-off; inactive = mostly below about 27%
SENP6 block = blocks the human protease SENP6. Recombinant SENP6 catalytic domain, aminoluciferin luminescence. 1.8% of 330,000 active. inhibition, % at 10 µM. Q9GZR1;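 active = inhibition above about 50% at the single tested dose, limit read from the data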;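 note: plate controls were DMSO wells with enzyme for no effect and DMSO wells lacking enzyme for full effect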
Target sequence (Q9GZR1 628-1112 limits assumed): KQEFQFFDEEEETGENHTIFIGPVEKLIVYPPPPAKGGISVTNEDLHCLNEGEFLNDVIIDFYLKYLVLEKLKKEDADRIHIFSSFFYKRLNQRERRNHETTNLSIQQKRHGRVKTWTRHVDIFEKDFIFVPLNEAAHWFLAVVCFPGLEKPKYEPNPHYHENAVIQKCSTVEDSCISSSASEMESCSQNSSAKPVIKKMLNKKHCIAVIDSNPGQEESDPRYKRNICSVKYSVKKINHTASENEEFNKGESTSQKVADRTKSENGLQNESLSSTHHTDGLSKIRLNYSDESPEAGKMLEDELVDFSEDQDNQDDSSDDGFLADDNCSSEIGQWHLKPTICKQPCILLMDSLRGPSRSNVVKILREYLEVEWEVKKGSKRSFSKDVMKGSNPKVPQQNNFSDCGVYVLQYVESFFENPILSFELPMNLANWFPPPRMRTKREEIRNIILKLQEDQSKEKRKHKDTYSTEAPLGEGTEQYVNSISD
SENP8 block-2 = inhibitors of human SENP8 protease; Q96LD8; purified SENP8, Z-RLRGG-aminoluciferin cleavage, luminescence; inhibition, % at 10 µM; 1.2% of 330,000 active; AID 2540; in the data active = inhibition above about 50%
SENP7 block = blocks the human protease SENP7. Q9BQF6. recombinant SENP7, Z-RLRGG-aminoluciferin luminescence, 40 min. inhibition, % at 5 µM. 1.5% of 330,000 active. AID 434973;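 active = inhibition above about 50% at the single test dose, limit read from the data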;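 note: plate controls were DMSO with enzyme for no effect and no enzyme buffer wells for full effect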
C8 TRAIL sens = sensitizes caspase-8 expressing cells to TRAIL | NB7+C8 cells + TRAIL, ATPlite viability luminescence | inhibition (viability loss, TRAIL sensitization), % at 10 µM | 1% of 360,000 active | AID 624354;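 active = compounds causing at least 50% loss of cell viability in the single-dose screen, relative to plate controls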
Numbers without * were called inactive; i = inactive; nt = not tested or not shown.

SMILES	PPC-1+TRAIL kill	SENP8 block-1	SENP6 block	SENP8 block-2	SENP7 block	C8 TRAIL sens
CN(C)c1ccc(NC(=O)c2cccc(C(=O)Nc3ccc(N(C)C)cc3)n2)cc1	34	34	32	32	14	53*
Cc1cc(NC(=O)/C=C/c2ccccc2Cl)n(-c2nc3ccccc3[nH]2)n1	58*	5	-6	0	-5	74*
Nc1n[nH]c(N)c1N=Nc1ccccc1F	nt	34*	-12	-6	0	3
COc1ccc(/C=N\Nc2ccccc2[N+](=O)[O-])c(C(=O)O)c1OC	0	32	-4	0	7	2
C/C(=N\NC(=O)c1cccc(O)c1)c1ccc(NC(=O)Cc2ccccc2)cc1	nt	0	-5	-1	1	2
CC(C)c1ccc(-n2c(-c3ccccc3)c[n+]3c2CCc2ccccc2-3)cc1	48	-26	nt	nt	nt	53*
COc1ccc(C=C2C(=O)OC(C)(C)OC2=O)cc1OC	9	5	-11	-9	-5	7
COc1ccc2oc(C(=O)OCC(=O)NCCc3ccccc3)c(C)c2c1	nt	-430	-8	18	3	3
Cn1c(C(=O)NCCc2ccccc2)cc(=O)n(C)c1=O	nt	16	20	1	0	17
O=Cc1[nH]c2ccccc2c1N(C(=O)CCl)c1ccc([N+](=O)[O-])cc1	4	4	-13	0	3	-26
O=C(COC(=O)CCN1C(=O)C2CC=CCC2C1=O)Nc1ccc(Cl)cc1F (centres undefined)	nt	8	-17	-9	-11	-11
Cn1nccc1C(=O)Oc1cccc(/C=N/NC(=O)c2ccccc2O)c1	36	-307	23	9	25	53*
CCCC(=O)N(Cc1cc(=O)[nH]c2ccccc12)c1ccc(C)cc1C	nt	0	10	-8	-4	-16
Cn1cnc([N+](=O)[O-])c1Sc1nc(N)nc2c1ncn2C1CC(O)C(CO)O1 (centres undefined)	nt	7	nt	nt	nt	72*
COc1ccc(-c2nn(-c3ccccc3)cc2/C=N/NC(=O)c2ccc(Br)o2)cc1	15	-265	-2	-2	-1	69*
CCC1CCCCN1c1ccc([N+](=O)[O-])cc1/C=N/NC(=O)Cn1c2ccccc2c(=O)c2ccccc21 (centres undefined)	22	-114	-19	-10	-8	74*
O=C(COC(=O)CCC(=O)c1cccs1)NC1CC1	3	-2	9	0	-8	-6
COC(=O)c1sc(NC(=O)COc2cccc(C)c2)nc1C	9	9	8	4	3	-5
COC1=CC(=O)C(OC)=C(OC)C1=O	nt	41*	nt	nt	nt	-4
Cn1nnc2cc(NC(=O)Nc3ccccc3F)ccc21	nt	1	nt	nt	nt	33
CN(C)C(CNC(=O)c1cccc(S(=O)(=O)NCc2ccccc2)c1)c1ccccc1 (centres undefined)	nt	8	9	5	-8	-23
O=C(Nc1ccc(Cl)c(S(=O)(=O)N2CCOCC2)c1)c1ccc(OCC2CCCO2)cc1 (centres undefined)	11	5	-1	4	-5	51*
NC(=O)c1ncc(C(F)(F)F)cc1Oc1cccnc1	-11	4	-13	6	0	20
Cc1ccccc1-c1nc2sc3c(c2c(=O)n1N)CCCC3	-2	-28	5	7	-5	54*
Cc1cc2[nH]c(=O)cc(-c3ccccc3)n2n1	nt	-299	22	24	2	26
O=C(Nc1ccc(Br)cn1)c1cccc2c1-c1ccccc1C2=O	nt	16	8	3	8	-61
COCCNc1nc(Oc2cncc(Cl)c2)c2sccc2n1	nt	-230	nt	nt	nt	7
O=C(NC(=S)N1CCN(c2ccc(C(F)(F)F)cc2[N+](=O)[O-])CC1)c1cccs1	16	14	9	1	6	51*
CC(C)OC(=O)c1ccc(COC(=O)c2cnccn2)cc1	15	4	59*	42	69*	-1
Oc1ccc(Br)cc1/C=N/N1CCCCC1	-7	15	94*	85*	53*	5
